According to PubChem BioAssay AID493243 (Broad Institute, 2011):
Activity calls are given as the source filed them. No rule for the calls is given here.

Assay: GFP fluorescence signal inhibitors, dose response, artefact control, biochemical, plate reader, dry powder (AID 493243)
Conditions: GFP fluorescence counter-screen

Structure (SMILES): CCn1nc(/C=C/c2ccccc2)nc2c(=O)n(C)c(=O)nc1-2
- AC50: 221 nM (active)
